Data reported in PubChem BioAssay (Tox21).
Inconclusive results are not listed. Active and inactive are the calls of the source. Unless noted, calls come from the whole dose curve; as a rule, active = well fitted curve in the direction sought with a large enough effect in the repeat runs; inconclusive = weak or mixed curves; inactive = no such curve, though single readings can be large; an effect the other way counts as inactive or inconclusive.

Tests used:
[1] = qHTS assay to identify small molecule antagonists of the estrogen related receptor signaling pathway with the pleiotropic PPARgamma coactivator (PGC) from Tox21 10K library - cell viability counter screen (AID 1224840; active = well fitted cell-killing curve with a large enough effect in the repeat runs, not every such curve was filed as active; note: nearly all actives have a fitted effect of over 40% in size)
How it was run: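 Following seeding of 2,000 PGC/ERR cells/well and 6 hours' incubation, test compounds were delivered in DMSO. The plates then sat 17.5 hours at 37 C before a fluorogenic live-cell protease reagent (CellTiter-Fluor) was read after 30 min.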

[2] = qHTS assay to identify small molecule antagonists of the estrogen related receptor signaling pathway with the pleiotropic PPARgamma coactivator (PGC) from Tox21 10K library (AID 1224841; call rule not given here; note: series mostly up to about 92 µM; actives are mostly falling curves and most rising ones were filed inactive; nearly all actives have a fitted effect of over 50% in size)
How it was run: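 qHTS antagonist format: PGC/ERR cells, 2k/well, compound in DMSO by pin transfer after 6 h attachment, 18 h treatment at 37 C, One-Glo luminescence read at 30 min.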

[3] = qHTS assay to identify small molecule agonists of the estrogen related receptor signaling pathway with the pleiotropic PPARgamma coactivator (PGC) from Tox21 10K library (AID 1224842); note: nearly all actives have a fitted effect of over 15% in size
How it was run: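 PGC/ERR reporter cell line, 2,000 cells per well, incubated 6 h at 37 C before 23 nL compound in DMSO was added. After 18 h at 37 C, One-Glo luminescence read following 30 min at room temperature.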

[4] = qHTS assay to identify small molecule agonists of the hypoxia (HIF-1) signaling pathway - cell viability counter screen (AID 1224844; calls by dose curve; note: nearly all actives have a fitted effect of over 50% in size)
How it was run: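 Cells (HRE-bla ME-180, 2,000 per well) sat 5 hrs at 37C, got compound for 17 hrs, were read for CCF4-AM FRET, and were finally lysed with CellTiter-Glo for a 30 min room-temperature luminescence read.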

[5] = qHTS assay to identify small molecule agonists of H2AX (AID 1224845; active = well fitted activation curve with a large enough effect in the signal ratio in the repeat runs, not every such curve was filed as active; the % refers to the signal ratio)
How it was run: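 Wild-type CHO-K1 cells, plated overnight, exposed 3hr at 37C to 15 concentrations (0.76% DMSO final). Lysed, then HTRF anti-pH2AX (S139) cryptate and anti-H2AX-d2 antibodies, 24 hr room temperature; 665/620 nm emission read.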

[6] = qHTS assay to identify small molecule agonists of the hypoxia (HIF-1) signaling pathway (AID 1224846; active = well fitted activation curve with a large enough effect in the signal ratio in the repeat runs, not every such curve was filed as active; the % refers to the signal ratio)
How it was run: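 A low-serum medium (0.5% dialyzed FBS) holding 2,000 HRE-bla ME-180 cells per well is preincubated for 5 hrs, dosed with compounds by pintool, and kept a further 17 hrs at 37C, 5% CO2 before CCF4-AM FRET detection of beta-lactamase.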

[7] = qHTS assay to identify small molecule agonists of H2AX - cell viability counter screen (AID 1224847; calls by dose curve; note: top concentration of the series differs between compounds; nearly all actives have a fitted effect of over 30% in size)
How it was run: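 CHO-K1 wt, 1000 cells/well, o/n 37C; cpds 15 conc, 3 h 37C, 0.76% DMSO; CellTiter-Glo, 30 min RT, luminescence.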

[8] = qHTS assay to identify small molecule antagonists of the estrogen related receptor (ERR) signaling pathway from Tox21 library (AID 1224848); note: nearly all actives have a fitted effect of over 50% in size; note: potency is the fitted concentration of half-maximal effect
How it was run: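 Luminescent reporter read-out (ONE-Glo) from NTP's ERR cell line after 18 h treatment at 37 C with DMSO-dissolved Tox21 compounds; cells pre-plated 6 h beforehand at 2,000 per well.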

[9] = qHTS assay to identify small molecule agonists of the estrogen related receptor (ERR) signaling pathway from Tox21 library (AID 1224849; calls by dose curve; note: nearly all actives have a fitted effect of over 15% in size)
How it was run: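 Screening used an NTP-provided ERR luciferase cell line. Compounds in DMSO were added 6 h after seeding and left 18 h at 37 C before a 30 min ONE-Glo step and luminescence reading.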

[10] = qHTS RealTime-Glo MT Cell Viability Assay in HepG2 cells - 24 hour (AID 1224867); note: nearly all actives have a fitted effect of over 50% in size
How it was run: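 qHTS, HepG2, 600 cells/well, RealTime-Glo (NanoLuc + prosubstrate) added with cells; 5 h preincubation; DMSO compound addition; 37 C; luminescence at 0/8/16/24/32/40 h.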

[11] = qHTS RealTime-Glo MT Cell Viability Assay in HEK293 cells - 32 hour (AID 1224868); note: nearly all actives have a fitted effect of over 50% in size; note: potency is the fitted concentration of half-maximal effect
How it was run: (§1)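 Assay medium contained NanoLuc luciferase plus cell-permeant prosubstrate, added with HEK293 cells at 600 cells/well. After 5 h at 37 C/5% CO2 compounds were added; plates stayed at 37 C for 40 h with serial luminescence reads.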

[12] = A CellTox Green Cytotoxicity Assay to monitor cytotoxicity in HEK293 cells - 0 hour (AID 1224869); note: nearly all actives have a fitted effect of over 50% in size
How it was run: (§2)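 Fluorescence intensity, read at 0, 8, 16, 24, 32 and 40 h of compound treatment, reflected dye binding to DNA of dead HEK293 cells; compounds (23 nL, DMSO) were added 5 h after plating cells with reagent.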

[13] = qHTS RealTime-Glo MT Cell Viability Assay in HepG2 cells - 40 hour (AID 1224870); note: nearly all actives have a fitted effect of over 50% in size
How it was run: (§3)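 HepG2 cells (600/well) mixed with RealTime-Glo MT reagent, settled 5 h at 37 C/5% CO2 before compound addition. Nonlytic NanoLuc luminescence from viable-cell prosubstrate reduction read repeatedly during 40 h treatment at 37 C.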

[14] = A CellTox Green Cytotoxicity Assay to monitor cytotoxicity in HEK293 cells - 40 hour (AID 1224871); note: nearly all actives have a fitted effect of over 45% in size
How it was run: as §2

[15] = qHTS RealTime-Glo MT Cell Viability Assay in HEK293 cells - 16 hour (AID 1224872); note: nearly all actives have a fitted effect of over 50% in size; note: potency is the fitted concentration of half-maximal effect
How it was run: as §1

[16] = qHTS RealTime-Glo MT Cell Viability Assay in HEK293 cells - 40 hour (AID 1224874); details: RealTime-Glo luminescence; max response: hits give low values; note: nearly all actives have a fitted effect of over 50% in size; note: potency is the fitted concentration of half-maximal effect
How it was run: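 Viable HEK293 cells reduce a cell-permeant prosubstrate; the product diffuses out and is consumed by NanoLuc in the medium to give light. Compounds went in after a 5 h incubation and plates were read over the treatment course.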

[17] = A CellTox Green Cytotoxicity Assay to monitor cytotoxicity in HEK293 cells - 24 hour (AID 1224875); note: series mostly up to about 77 µM; nearly all actives have a fitted effect of over 45% in size
How it was run: as §2

[18] = qHTS RealTime-Glo MT Cell Viability Assay in HepG2 cells - 8 hour (AID 1224873); note: nearly all actives have a fitted effect of over 55% in size
How it was run: as §3

[19] = target: Thyrotropin receptor (Homo sapiens) (UniProt P16473); assay: qHTS assay to identify small molecule agonists of the thyroid stimulating hormone receptor (TSHR) signaling pathway (AID 1224843; calls by dose curve; note: nearly all actives have a fitted effect of over 45% in size)
How it was run: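 Steps: seed 800 TSHR-HEK293 cells per well; add test compound and hold 30 min at ambient temperature; dispense cAMP-d2 then anti-cAMP cryptate; incubate 1 h at ambient; measure fluorescence intensity.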
% is set by controls: 0 for no effect and ±100 for the full control effect.

Thyrotropin receptor (Homo sapiens), sequence (P16473 whole entry, looked up): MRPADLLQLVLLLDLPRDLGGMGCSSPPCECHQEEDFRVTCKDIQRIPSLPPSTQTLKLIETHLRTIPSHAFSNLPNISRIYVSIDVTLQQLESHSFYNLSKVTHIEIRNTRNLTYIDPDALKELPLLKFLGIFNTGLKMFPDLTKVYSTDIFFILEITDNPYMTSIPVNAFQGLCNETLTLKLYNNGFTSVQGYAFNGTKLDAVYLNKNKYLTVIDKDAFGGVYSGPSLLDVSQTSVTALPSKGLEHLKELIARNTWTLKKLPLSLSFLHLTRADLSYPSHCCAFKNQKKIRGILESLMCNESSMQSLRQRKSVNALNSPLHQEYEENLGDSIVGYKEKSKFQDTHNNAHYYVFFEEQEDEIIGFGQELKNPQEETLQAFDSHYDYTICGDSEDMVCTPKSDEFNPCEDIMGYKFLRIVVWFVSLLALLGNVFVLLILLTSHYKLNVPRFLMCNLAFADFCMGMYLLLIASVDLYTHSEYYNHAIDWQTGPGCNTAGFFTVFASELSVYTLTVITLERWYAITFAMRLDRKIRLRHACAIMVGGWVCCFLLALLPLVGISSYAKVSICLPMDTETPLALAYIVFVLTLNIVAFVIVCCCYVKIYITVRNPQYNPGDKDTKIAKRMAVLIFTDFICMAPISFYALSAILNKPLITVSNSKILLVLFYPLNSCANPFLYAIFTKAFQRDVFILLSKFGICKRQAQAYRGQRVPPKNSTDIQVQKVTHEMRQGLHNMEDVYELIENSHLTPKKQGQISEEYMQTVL

CN=C(NC#N)NCCSCc1csc(N=C(N)N)n1
inactive: outcome [1] | Potency [2] | outcome [3] | outcome [4] | outcome [5] | outcome [6] | Potency [7] | Potency [8] | outcome [9] | outcome [10] | Potency [11] | Potency [12] | outcome [13] | Potency [14] | Potency [15] | max response [16] 1.73% | Potency [17]

NS(=O)(=O)c1ccccc1OC(F)(F)F
inactive: outcome [1] | outcome [3] | outcome [4] | outcome [5] | outcome [6] | Potency [7] | Potency [8] | outcome [9] | outcome [10] | Potency [11] | Potency [12] | outcome [13] | Potency [14] | outcome [18] | max response [16] 6.21% | Potency [17]

CN(C)CCOCCN(C)CCO
inactive: outcome [1] | outcome [3] | outcome [19] | outcome [4] | outcome [5] | outcome [6] | Potency [7] | Potency [8] | outcome [9] | outcome [10] | Potency [12] | outcome [13] | Potency [14] | Potency [15] | outcome [18] | max response [16] -7.32% | Potency [17]

NC(=O)NC(=O)Cc1ccccc1
inactive: outcome [1] | Potency [2] | outcome [3] | outcome [4] | outcome [5] | outcome [6] | Potency [7] | Potency [8] | outcome [9] | outcome [10] | Potency [11] | outcome [13] | Potency [14] | outcome [18] | max response [16] 3.75% | Potency [17]

Cc1cccc(Nc2ccncc2S(=O)(=O)NC(=O)NC(C)C)c1
inactive: outcome [1] | outcome [3] | outcome [19] | outcome [4] | outcome [5] | outcome [6] | Potency [8] | outcome [9] | Potency [11] | Potency [12] | outcome [13] | Potency [14] | Potency [15] | max response [16] -1.39% | Potency [17]

c1ccccc1
inactive: outcome [1] | outcome [3] | outcome [19] | outcome [4] | outcome [5] | outcome [6] | Potency [7] | Potency [8] | outcome [9] | outcome [10] | Potency [11] | Potency [12] | outcome [13] | Potency [14] | Potency [15] | max response [16] -3.11% | Potency [17]

Cc1nc2n(c(=O)c1CCN1CCC(C(=O)c3ccc(F)cc3)CC1)CCS2
inactive: outcome [1] | outcome [3] | outcome [19] | outcome [4] | outcome [5] | outcome [6] | Potency [7] | outcome [9] | outcome [10] | Potency [12] | outcome [13] | Potency [14] | outcome [18] | Potency [17]
active: Potency [8] 11.9 µM | Potency [11] 5.35 µM | Potency [15] 9.52 µM | Potency [16] 6.01 µM

O=c1cc(O)c(Cl)c[nH]1
inactive: outcome [1] | outcome [19] | outcome [4] | outcome [5] | outcome [6] | Potency [7] | outcome [10] | Potency [11] | Potency [12] | outcome [13] | Potency [14] | Potency [15] | outcome [18] | max response [16] 4.88% | Potency [17]

CC(C)=CC(C)(C)C
inactive: outcome [1] | outcome [19] | outcome [4] | outcome [5] | outcome [6] | Potency [7] | Potency [11] | Potency [12] | outcome [13] | Potency [14] | Potency [15] | outcome [18] | max response [16] 6.16% | Potency [17]

C=C[C@@H](C)CCC=C(C)C
inactive: outcome [1] | outcome [19] | outcome [4] | outcome [5] | outcome [6] | Potency [7] | outcome [10] | Potency [11] | Potency [12] | outcome [13] | Potency [14] | Potency [15] | max response [16] 9.85% | Potency [17]

CCNC(=O)NCCCOc1cccc(CN2CCCCC2)c1
inactive: outcome [1] | outcome [3] | outcome [4] | outcome [5] | outcome [6] | Potency [8] | outcome [9] | Potency [11] | Potency [12] | outcome [13] | Potency [14] | Potency [15] | outcome [18] | max response [16] -3.36% | Potency [17]

CC1(N)CCC(C(C)(C)N)CC1 (stereo unspecified)
inactive: outcome [1] | outcome [19] | outcome [4] | outcome [5] | outcome [6] | Potency [7] | outcome [10] | Potency [12] | outcome [13] | Potency [14] | Potency [15] | outcome [18] | max response [16] -1.45% | Potency [17]

O=C1NC2NC(=O)NC2N1 (stereo unspecified)
inactive: outcome [1] | outcome [19] | outcome [4] | outcome [5] | outcome [6] | Potency [7] | Potency [11] | Potency [12] | outcome [13] | Potency [14] | max response [16] 1.34% | Potency [17]

C1CCN2C[C@@H]3C[C@@H](CN4CCCC[C@@H]34)[C@H]2C1
inactive: outcome [1] | outcome [3] | outcome [4] | outcome [5] | Potency [7] | Potency [8] | outcome [9] | outcome [10] | Potency [11] | Potency [12] | outcome [13] | Potency [14] | Potency [15] | outcome [18] | max response [16] 1.31% | Potency [17]
